The source of these data is the supplement of paper PMC4022240.

Holding throughout (assay): peptide microarray binding signal (635 nm), min-max normalized on array (fraction of array maximum); higher = stronger binding
Holding throughout (details): peptide region: H3 5-17

Assay [1] addresses T1, HaloTag-ATRX ADD domain (163-292).
T1 chain: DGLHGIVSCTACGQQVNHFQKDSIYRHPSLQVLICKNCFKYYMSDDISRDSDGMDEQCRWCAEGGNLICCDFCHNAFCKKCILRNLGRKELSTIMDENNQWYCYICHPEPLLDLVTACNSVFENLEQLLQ
In outline: (§1)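 Triplicate spots of histone 13-mer peptide–cellulose conjugates with a Cy3 tracer were printed on nitrocellulose and probed for 1 h at 4°C with biotin-labelled HaloTag reader fusions (10 nM to 1 μM) plus streptavidin-Alexa Fluor 647 or rabbit histone antibodies (1:10,000 to 1:2,000) plus anti-rabbit Alexa 647. An Axon GenePix 4000B read the 635 nm channel. Binding signal is the spot-triplicate mean intensity after min-max scaling within each library.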

In assay [2] the target is HaloTag-ING2 PHD (mouse Ing2 200-280). In outline:
as §1

For assay [3], the target named is anti-H3K4me3 antibody ab8580. The essentials: as §1
For assay [4], the target named is anti-H3K9me3 antibody ab8898. In outline: as §1
The mark [5] stands for this setting: peptide modifications: H3S10ph, binder concentration: 1:2,000 dilution.
Where [6] appears, read: peptide modifications: H3S10ph, binder concentration: 1:10,000 dilution.
The mark [7] stands for this setting: peptide modifications: H3T11ph H3K14me2, binder concentration: 1:2,000 dilution.
The mark [8] stands for this setting: peptide modifications: H3T11ph H3K14me2, binder concentration: 1:10,000 dilution.
Where [9] appears, read: peptide modifications: H3S10ph H3K14me2, binder concentration: 1:2,000 dilution.
The mark [10] stands for this setting: peptide modifications: H3S10ph H3K14me2, binder concentration: 1:10,000 dilution.
Setting [11] is: peptide modifications: H3T11ph, binder concentration: 1:2,000 dilution.
Where [12] appears, read: peptide modifications: H3T11ph, binder concentration: 1:10,000 dilution.
Where [13] appears, read: peptide modifications: H3S10ph H3K14me3, binder concentration: 1:2,000 dilution.
Where [14] appears, read: peptide modifications: H3S10ph H3K14me3, binder concentration: 1:10,000 dilution.

± gives the standard deviation.

B1: H3 5-17 Q T A R K Sph T G G K A P R (peptide)
chain: QTARKSTGGKAPR
As to B1, the “peptide microarray binding signal” value in assay [1] (peptide modifications: H3S10ph, binder concentration: 50 nM) stood at 0.00589 ± 6.1e-05; in assay [1] (peptide modifications: H3S10ph, binder concentration: 500 nM) it was 0.0117 ± 0.0012; in assay [2] (peptide modifications: H3S10ph, binder concentration: 10 nM), 0.00955 ± 0.00078; in assay [2] (peptide modifications: H3S10ph, binder concentration: 100 nM), 0.0203 ± 0.002; in assay [3] (setting [5]) it was 0.00142 ± 0.0001; in assay [3] (setting [6]) it was 0.0024 ± 0.00015. Moreover, the “peptide microarray binding signal” value in assay [4] (setting [5]) came to 0.000785 ± 1.3e-05; in assay [4] (setting [6]) it was 0.0011 ± 1.1e-05.

B2: H3 5-17 Q T A R K S Tph G G Kme2 A P R (peptide)
chain: QTARKSTGGKAPR
Take B2: the “peptide microarray binding signal” value in assay [1] (peptide modifications: H3T11ph H3K14me2, binder concentration: 50 nM) was found to be 0.00216 ± 8e-05; in assay [1] (peptide modifications: H3T11ph H3K14me2, binder concentration: 500 nM), 0.00505 ± 0.00083; in assay [2] (peptide modifications: H3T11ph H3K14me2, binder concentration: 10 nM), 0.00239 ± 0.00024; in assay [2] (peptide modifications: H3T11ph H3K14me2, binder concentration: 100 nM), 0.00213 ± 0.00021; in assay [3] (setting [7]) it was 0.00496 ± 0.0019; in assay [3] (setting [8]), 0.00605 ± 0.0024. Moreover, the figures for the “peptide microarray binding signal” value in assay [4] (setting [7]) and in assay [4] (setting [8]) were 0.00177 ± 0.00016 and 0.00248 ± 0.00058, respectively.

B3: H3 5-17 Q T A R K Sph T G G Kme2 A P R (peptide)
chain: QTARKSTGGKAPR
On to B3, for which the “peptide microarray binding signal” value turned out to be 0.0068 ± 0.00015 in assay [1] (peptide modifications: H3S10ph H3K14me2, binder concentration: 50 nM); 0.015 ± 0.00086 in assay [1] (peptide modifications: H3S10ph H3K14me2, binder concentration: 500 nM); 0.00597 ± 0.00047 in assay [2] (peptide modifications: H3S10ph H3K14me2, binder concentration: 10 nM); 0.0125 ± 0.0027 in assay [2] (peptide modifications: H3S10ph H3K14me2, binder concentration: 100 nM); 0.00874 ± 0.00064 in assay [3] (setting [9]); 0.0077 ± 0.0015 in assay [3] (setting [10]). The figures for the “peptide microarray binding signal” value in assay [4] (setting [9]) and in assay [4] (setting [10]) were 0.00565 ± 0.00062 and 0.00294 ± 0.00015, respectively.

B4: H3 5-17 Q T A R K S Tph G G K A P R (peptide)
chain: QTARKSTGGKAPR
Take B4: the “peptide microarray binding signal” value was 0.0138 ± 0.005 in assay [1] (peptide modifications: H3T11ph, binder concentration: 50 nM); 0.014 ± 0.0037 in assay [1] (peptide modifications: H3T11ph, binder concentration: 500 nM); 0.0156 ± 0.0015 in assay [2] (peptide modifications: H3T11ph, binder concentration: 10 nM); 0.0409 ± 0.0057 in assay [2] (peptide modifications: H3T11ph, binder concentration: 100 nM); 0.0044 ± 0.0008 in assay [3] (setting [11]); 0.00553 ± 0.00047 in assay [3] (setting [12]). Besides, the “peptide microarray binding signal” value was 0.00195 ± 7.3e-05 in assay [4] (setting [11]) and 0.00254 ± 0.00012 in assay [4] (setting [12]).

B5: H3 5-17 Q T A R K Sph T G G Kme3 A P R (peptide)
chain: QTARKSTGGKAPR
B5: the “peptide microarray binding signal” value in assay [1] (peptide modifications: H3S10ph H3K14me3, binder concentration: 50 nM) amounted to 0.005486 ± 5.1e-05; in assay [1] (peptide modifications: H3S10ph H3K14me3, binder concentration: 500 nM) it was 0.0236 ± 0.0018; in assay [2] (peptide modifications: H3S10ph H3K14me3, binder concentration: 10 nM) it was 0.0113 ± 0.0025; in assay [2] (peptide modifications: H3S10ph H3K14me3, binder concentration: 100 nM) it was 0.014 ± 0.0073; in assay [3] (setting [13]), 0.0516 ± 0.0021; in assay [3] (setting [14]) it was 0.0433 ± 0.025. Also, the “peptide microarray binding signal” value turned out to be 0.132 ± 0.038 in assay [4] (setting [13]) and 0.0759 ± 0.013 in assay [4] (setting [14]).
